Screens from PubChem.
RGS4-Gao reg – modulators of RGS4 binding to Galphao, primary screen, biochemical, multiplexed bead flow cytometry. binding response (% of control), % at 10 µM. hit rate 0.33% among 220,000. Guanine nucleotide-binding protein G(o) subunit alpha (Homo sapiens), P09471. actives lie on both sides; in the data active = binding response below about 49% or above about 150%; inactive = in between;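 note: fluorescent Galphao activated with aluminum fluoride binding bead-coupled RGS4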
Target sequence (P09471 whole entry, looked up): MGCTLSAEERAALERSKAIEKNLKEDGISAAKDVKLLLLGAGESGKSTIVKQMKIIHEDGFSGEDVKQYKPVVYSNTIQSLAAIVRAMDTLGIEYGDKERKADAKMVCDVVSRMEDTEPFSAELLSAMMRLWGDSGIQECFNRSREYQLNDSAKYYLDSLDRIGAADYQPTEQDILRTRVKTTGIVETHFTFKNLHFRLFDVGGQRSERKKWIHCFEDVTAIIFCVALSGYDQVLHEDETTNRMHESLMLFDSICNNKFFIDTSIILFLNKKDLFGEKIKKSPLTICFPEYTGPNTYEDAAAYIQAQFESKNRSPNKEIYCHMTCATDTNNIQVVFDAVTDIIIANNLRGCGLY
RGS7-Gao reg – RGS7-Galphao binding modulators, primary screen, biochemical, multiplexed bead flow cytometry; Guanine nucleotide-binding protein G(o) subunit alpha (Homo sapiens), P09471; actives lie on both sides; binding response (% of control), % at 10 µM; hit rate 0.35% among 220,000; AID 1439, 2008; in the data active = binding response below about 49% or above about 150%; inconclusive = no clear call, values can overlap the other calls; inactive = in between;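 note: fluorescent Galphao held in activated GDP-AlF4 state binding bead-coupled RGS7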
RGS16-Gao – modulators of RGS16 binding to Galphao, primary screen, biochemical, human proteins, multiplexed bead flow cytometry | bead-based flow cytometry RGS16-Galphao binding, fluorescence; actives lie on both sides | binding response (% of control), % at 10 µM | hit rate 0.38% among 220,000 | AID 1441, 2008 | Regulator of G-protein signaling 16 (Homo sapiens) + Guanine nucleotide-binding protein …;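 note: Galphao activated by GDP with aluminum fluoride before binding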
Avidin fluor – green autofluorescence of compounds with avidin beads – biophysical, 488/530 nm, flow cytometry, artefact control, profiling panel | compound fluorescence 488/530 nm; active compounds read high | fluorescence (KMESF) at 10 µM | hit rate 0.38% among 220,000; in the data active = fluorescence above about 47
RGS8-Gao – RGS8-Galphao binding modulators, primary screen, biochemical, multiplexed bead flow cytometry; Guanine nucleotide-binding protein G(o) subunit alpha (Homo sapiens), P09471; actives lie on both sides; response (percent of control binding), % at 10 µM; hit rate 0.34% among 220,000; in the data active = response below about 60% or above about 140%; inactive = in between;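 note: Galphao activated as the GDP aluminium fluoride complex binding bead-coupled RGS8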
GSH fluor – compound fluorescence on glutathione beads, profiling panel, artefact control, biophysical, 488/530 nm, flow cytometry; GSH beads flow cytometry, compound fluorescence 488/530 nm; active compounds read high; fluorescence (KMESF) at 10 µM; hit rate 0.25% among 190,000; in the data active = fluorescence above about 89;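 note: glutathione beads carrying GST-tagged Bcl family fusion proteins plus one bare bead set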
RGS-Gao – modulators of RGS–Galpha-o binding, primary screen, biochemical, multiplexed beads, flow cytometry, RGS4/7/8/16/19 | shares compounds with RGS16-Gao | multiplexed bead flow cytometry | RGS4–Galpha-o binding response, % at 10 µM | hit rate 99% among 1,600 | AID 1504, 2009;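 note: fluorescently labeled Galpha-o bound to GDP with aluminium fluoride binding biotinylated RGS beads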
Avidin counter – disruption of biotin probe capture by avidin, counter-screen for RGS protein interaction modulators, biochemical, flow cytometry, bead-based | shares compounds with RGS16-Gao | streptavidin beads, fluorescein-biotin binding | inhibition, % at 10 µM | 1,700 tested, under 10 active | AID 1783, 2009;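 active = inhibition above 50%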;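 note: median green fluorescence of gated singlet beads compared with DMSO control wells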
RGS8-Gao confirm – RGS8-Galphao binding modulators, confirmation, biochemical, multiplexed bead flow cytometry, single concentration | bead-based flow cytometry RGS8-Galphao binding, fluorescence; actives lie on both sides | AID 1836, 2009 | hit rate 3% among 1,700 | shares compounds with RGS16-Gao | binding response (% of control), % at 10 µM; in the data active = binding response below about 72% or above about 130%; inactive = in between;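 note: Galphao activated as GDP AlF4 complex before binding bead RGS8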
RGS7-Gao confirm – RGS7-Galphao binding modulators, confirmation, biochemical, multiplexed bead flow cytometry, single concentration. shares compounds with RGS16-Gao. hit rate 7.8% among 1,700. response (percent of control binding), % at 10 µM. bead-based flow cytometry RGS7-Galphao binding; actives lie on both sides; in the data active = response below about 75% or above about 130%; inactive = in between;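 note: fluorescent Galphao activated with GDP and aluminum fluoride binding bead-coupled RGS7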
RGS16-Gao conf – modulators of RGS16-Galphao protein binding, confirmation, biochemical, single concentration, multiplexed bead flow cytometry; response (% of control binding), % at 10 µM; bead-based flow cytometry; actives lie on both sides; hit rate 4% among 1,700; shares compounds with RGS16-Gao; in the data active = response below about 74% or above about 130%; inactive = in between;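 note: Galphao activated as the GDP aluminium fluoride complex binding bead-coupled RGS16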
RGS4-Gao confirm – modulators of RGS4-Galphao protein binding, confirmation, biochemical, single concentration, multiplexed bead flow cytometry; AID 1840, 2009; shares compounds with RGS16-Gao; binding response (% of control), % at 10 µM; hit rate 4% among 1,700; actives lie on both sides; in the data active = binding response below about 74% or above about 130%; inactive = in between
RGS19-Gao single – regulators of RGS19-Galphao binding, confirmation, biochemical, single point, multiplexed bead flow cytometry | hit rate 5% among 1,700 | bead-based flow cytometry RGS19-Galphao binding; actives lie on both sides | shares compounds with RGS16-Gao | response (percent of control binding), % at 10 µM; in the data active = response below about 50% or above about 160%; inactive = in between
Target sequence (P09471 whole entry, looked up): as above
Target sequence (P49795 whole entry, looked up): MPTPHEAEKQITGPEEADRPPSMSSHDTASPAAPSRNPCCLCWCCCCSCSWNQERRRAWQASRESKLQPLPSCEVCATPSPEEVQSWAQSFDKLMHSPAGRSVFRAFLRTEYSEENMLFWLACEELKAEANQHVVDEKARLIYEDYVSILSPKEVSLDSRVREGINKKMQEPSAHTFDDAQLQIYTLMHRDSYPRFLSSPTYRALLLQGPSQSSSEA
Of the large screens only hits and unclear results are named; the others gave an inactive call (follow-up assays come after a bar, where shown); [ ] = another dose, or the depositor's remark. Compounds with a hit are over-represented: about 1.2% of the library has one in this group of screens. Unless noted, the rule behind the calls is not given here.

N#CC(=C1N=c2ccccc2=N1)c1c(O)[nH]c2ccccc12	none
CN1C(=O)N(CN2CCCCC2)C2C1N(C)C(=O)N2CN1CCCCC1 (stereo not drawn)	RGS8-Gao 153.9[activator] | RGS-Gao 127.1
CCCCN1C(=O)/C(=C/C=C2\Oc3ccccc3N2CC)SC1=S	none
Cc1nnc(SCC(=O)N2CCN(c3ccccc3)CC2)n(N)c1=O	none
NC(=O)C1(C(N)=O)OC1c1ccccc1 (stereo not drawn)	RGS7-Gao reg inconclusive (no result: GSH fluor)
Cc1ccc(CN2CCN(/N=C/c3ccc(C)s3)CC2)c(C)c1	none
CCCCOC(=O)C1[C@H]2C(=O)N(c3ccccc3CC)C[C@]23C=C[C@H]1O3 (stereo partly drawn)	none
CCc1ccc(/C=C2/C(=O)N(CC)C(=S)N2C)s1	RGS4-Gao reg 198[activator], RGS7-Gao reg 199[activator], RGS8-Gao 170[activator] | Avidin counter inactive | RGS8-Gao confirm inactive | RGS7-Gao confirm inactive | RGS16-Gao conf inactive | RGS4-Gao confirm inactive | RGS19-Gao single inactive
CC(C(=O)Nc1ccc(S(=O)(=O)N2CCCCC2)cc1)N1CCN(c2ccccn2)CC1 (stereo not drawn)	RGS7-Gao reg inconclusive
O=C(CN(C(=O)c1csnn1)c1cccc2c1CCCC2)NC1CCCC1	none
COc1ccc(N(CC(=O)NCc2ccccc2C)S(=O)(=O)c2ccccc2[N+](=O)[O-])c(OC)c1	none
CCC(CO)NCCNC(CC)CO (stereo not drawn)	RGS4-Gao reg 27 | Avidin counter inactive | RGS8-Gao confirm inactive | RGS7-Gao confirm inactive | RGS16-Gao conf inactive | RGS4-Gao confirm inactive | RGS19-Gao single inactive
CCOC(=O)N1CN(C(=O)OCC)CN(C(=O)OCC)C1	RGS4-Gao reg -38, RGS7-Gao reg inconclusive, RGS16-Gao -22, RGS8-Gao 5.2 (no result: GSH fluor) | Avidin counter inactive | RGS8-Gao confirm inactive | RGS7-Gao confirm 74 | RGS16-Gao conf inactive | RGS4-Gao confirm inactive | RGS19-Gao single inactive
N#CC1=C(N)C2=C(N3CCCCC3)CCCC2C1(C#N)C#N (stereo not drawn)	none
COC(=O)C1=C(C)NC2=C(C(=O)CC(C)(C)C2)C1c1ccsc1 (stereo not drawn)	RGS4-Gao reg 28, RGS7-Gao reg 25, RGS16-Gao 18, RGS8-Gao 25 | Avidin counter inactive | RGS8-Gao confirm inactive | RGS7-Gao confirm inactive | RGS16-Gao conf inactive | RGS4-Gao confirm inactive | RGS19-Gao single inactive
CC(=O)Nc1ccc(S(=O)(=O)NCC(=O)OCC(=O)N2CCN(c3ccccc3)CC2)cc1	RGS16-Gao 21 | RGS-Gao 82 | Avidin counter inactive | RGS8-Gao confirm inactive | RGS7-Gao confirm inactive | RGS16-Gao conf inactive | RGS4-Gao confirm inactive | RGS19-Gao single inactive
COc1ccc(NS(=O)(=O)c2ccc3c(c2)NC(=O)CO3)cc1	none
COc1ccc(NC(=S)Nc2ccc(OCc3ccccc3)cc2)c(OC)c1	RGS7-Gao reg 165[activator] | RGS-Gao 140 | Avidin counter inactive | RGS8-Gao confirm inactive | RGS7-Gao confirm inactive | RGS16-Gao conf inactive | RGS4-Gao confirm inactive | RGS19-Gao single inactive
CCOC(=O)c1c(NC(=O)c2cc(-c3ccc(O)cc3)on2)sc(C(C)=O)c1C	RGS4-Gao reg 258.5[activator], RGS16-Gao 344.1[activator] | Avidin counter inactive | RGS8-Gao confirm inactive | RGS7-Gao confirm 145.2[activator] | RGS16-Gao conf 195.8[activator] | RGS4-Gao confirm 151.7[activator] | RGS19-Gao single 432.9[activator]
CCOC(=O)C(C)Sc1nc2c([nH]c3ccccc32)c(=O)n1C (stereo not drawn)	none
CC(=O)n1nc(-c2ccccc2)nc1NCc1cccs1	none
CC1=CC2=NC(=O)/C(=C\c3ccc(-c4ccc(Cl)cc4)o3)C(=N)N2O1	RGS4-Gao reg 153.2[activator], RGS7-Gao reg 167.0[activator], Avidin fluor 208 | Avidin counter inactive | RGS8-Gao confirm inactive | RGS7-Gao confirm inactive | RGS16-Gao conf inactive | RGS4-Gao confirm inactive | RGS19-Gao single 235.8[activator]
CC(C)[C@@H]1NC(=O)c2cc([N+](=O)[O-])cc(F)c2NCCC[C@@H](C(N)=O)NC(=O)[C@H](CO)NC1=O	none
CCNC(=O)N1CCCC(C(=O)c2ccc(OC)c(OC)c2)C1 (stereo not drawn)	none
CCC(CC)NC(=O)c1cccc(Oc2ccccc2)c1	none
